Each structure is given as a SMILES string. The source made the active and inactive calls.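 Rule for the calls: active = compounds whose dose series gives a full or clear partial fitted curve of increased nuclear translocation; inconclusive = weak partial curve or effect only at the top dose; inactive = no dose-dependent translocation response.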
Potency is the fitted concentration of half-maximal effect.

Chain of Glucocorticoid receptor (Homo sapiens) (P04150 whole entry, looked up): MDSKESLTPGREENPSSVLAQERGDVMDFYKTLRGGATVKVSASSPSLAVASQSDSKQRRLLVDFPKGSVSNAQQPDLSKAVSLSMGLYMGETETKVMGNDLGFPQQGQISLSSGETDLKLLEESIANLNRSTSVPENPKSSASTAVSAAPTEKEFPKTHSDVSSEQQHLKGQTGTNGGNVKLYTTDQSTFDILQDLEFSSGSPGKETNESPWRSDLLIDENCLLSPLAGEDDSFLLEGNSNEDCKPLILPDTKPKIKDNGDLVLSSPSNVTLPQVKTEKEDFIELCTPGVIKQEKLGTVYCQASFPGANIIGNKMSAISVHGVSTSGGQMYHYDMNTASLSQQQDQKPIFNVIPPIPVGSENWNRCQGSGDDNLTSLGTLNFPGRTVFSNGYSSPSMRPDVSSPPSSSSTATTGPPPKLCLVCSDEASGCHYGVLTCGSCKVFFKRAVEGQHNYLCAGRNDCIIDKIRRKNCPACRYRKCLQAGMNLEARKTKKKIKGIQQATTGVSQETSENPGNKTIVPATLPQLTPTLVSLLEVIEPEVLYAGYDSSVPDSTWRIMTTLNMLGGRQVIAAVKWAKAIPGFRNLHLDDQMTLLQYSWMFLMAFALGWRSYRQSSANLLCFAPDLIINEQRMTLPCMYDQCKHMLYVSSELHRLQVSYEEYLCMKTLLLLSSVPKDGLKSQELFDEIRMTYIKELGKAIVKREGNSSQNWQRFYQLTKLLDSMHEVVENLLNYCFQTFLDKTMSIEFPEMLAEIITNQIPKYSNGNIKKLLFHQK

In this test the target is Glucocorticoid receptor (Homo sapiens) (UniProt P04150). Nature of the test: GR-GFP Redistribution (AID 450). The following applies: U2OS GR-GFP nuclear translocation, laser cytometry, 2 h. The source says:
NIH Molecular Libraries Screening Centers Network [MLSCN]
NIH Chemical Genomics Center [NCGC]
The glucocorticoid receptor (GR) Redistribution assay (BioImage) enables the visualization of GR cytoplasmic to nuclear translocation by the use of a GR-GFP fusion. GR is normally cytosolic, however ligands such as dexamethasone, cause nuclear translocation where the protein binds to response elements and interacts with various co-factors to modulate transcription. Because both functional agonists and antagonists can induce nuclear translocation, this assay can detect ligands regardless of their effects on gene expression. GR-GFP expressing U20S cells were used here. Dexamethasone was the positive control for translocation and data normalization. Detection of nuclear translocation was performed in 1536-well plates using the Acumen laser scanning plate cytometer (TTP LabTech). Validation of this assay and a detailed protocol have been described.
NCGC Assay Protocol Summary:
GR-GFP U2OS cells were maintained in DMEM with Glutamax and high glucose, 1% v/v penicillin-streptomycin, and 0.5 mg/mL Geneticin. For cell culture, 10% […] fetal bovine serum (FBS) was used (Invitrogen #26140-079). For cell plating 10% dextran, charcoal-stripped FBS (Hyclone SH30068.03) was used. U2OS cells were trypsin treated, suspended in medium, and passed through a 40 um basket filter. The cells were seeded at 600 cells/5 uL/well into clear-bottom black sided 1536-well plates and incubated for approximately 20 hrs, 37degC, 5%, CO2 in a tissue culture incubator. Twenty-three nL of compound was delivered by pin tool and the plates were incubated as above for 2 hrs. The compounds were tested as a 7-point titration ranging from 46 uM to 0.6 nM. The cells were fixed using the Kalypsys Washer/Dispenser station. The fixing protocol involved aspiration of the cell media, addition of 6 uL/well of PBS, aspiration of PBS, addition of 5uL/well of 100% methanol, aspiration of methanol, and addition of 3 uL/well PBS with 1.5 uM propidium iodide (PI). The plates were read by the Acumen Explorer using a 1 x 8 um scan of the whole well area. PI fluorescence triggered the collection of PI and GFP signals. A nuclei population was defined by a 10 to 100 um width and depth filter that eliminated small and large fluorescent particles. Two subpopulations of nuclei were then defined by peak intensity of GFP fluorescence to obtain translocated and untranslocated objects. The number of translocated objects was used for data normalization.
Keywords: NIH Roadmap, MLSCN, MLI, MLSMR, sOGT, qHTS, NCGC
As for `CN(C)CCC(C#N)(c1ccccc1)c1ccccc1`, the Potency is > 46 µM (inactive).
Regarding `NC[C@H](O)c1cc(O)c(O)cc1F`, the Potency was > 46 µM (inactive).
In the case of `CN(C)[C@@H]1C(=O)C(C(N)=O)=C(O)[C@]2(O)C(=O)C3=C(O)c4c(O)cccc4[C@](C)(O)[C@H]3C[C@@H]12`, the Potency is > 46 µM (inactive).
Turning to `CC(=O)O/C(=C1/C[C@H]2[C@@H]3CC=C4C[C@@H](OC(C)=O)CC[C@]4(C)[C@@H]3CC[C@]2(C)C1=O)C(F)(F)F`, the Potency was > 46 µM (inactive).
The value for `Nc1nc(N)c(N=Nc2ccc([As](=O)(O)O)cc2)c(=O)[nH]1` was > 46 µM (inactive).
As to `C#CCN[C@@H](C)Cc1ccccc1`, the Potency is > 46 µM (inactive).
For the molecule `CC(=O)c1c(O)c(C)c(O)c(Cc2c(O)c3c(c(C(=O)/C=C\c4ccccc4)c2O)OC(C)(C)C=C3)c1O`, the Potency was > 46 µM (inactive).
For `O=[As](O)(O)c1ccc(Cc2ccc([As](=O)(O)O)cc2)cc1`, the Potency is > 46 µM (inactive).
The same measure for `O[C@H](CN1CC1)[C@@H](O)CN1CC1`: > 46 µM (inactive).
Take `O=C(O)C[O][Sb][O]CC(=O)O`: the Potency was > 46 µM (inactive).
The same measure for `CN[C@H](Cc1ccccc1)c1cccc(OC)c1O`: > 46 µM (inactive); for `CCSCC[C@H](N)C(=O)O`: > 46 µM (inactive).
Turning to `COc1cc(C[C@H](C)N)c(OC)cc1I`, the Potency is > 46 µM (inactive).
The value for `CS(=N)(=O)CC[C@H](N)P(=O)(O)O` (stereo not given in full) was > 46 µM (inactive); that for `CN(C)CS/C(N)=N/[C@H](O)C(Cl)(Cl)Cl` was > 46 µM (inactive).
Consider `COc1cc2ccccc2c2cc([N+](=O)[O-])oc12`, for which the Potency was > 46 µM (inactive).
The value for `O=C(O)C[C@H]1NCc2cc3ccccc3nc21` was > 46 µM (inactive).
Consider `C[N+]1(C)C2CC[C@H]1CC(OC(=O)[C@@H](CO)c1ccccc1)C2` (stereo not given in full), for which the Potency was > 46 µM (inactive).
As to `C[C@@H]1CC[C@@H]2N(C1)C[C@H]1[C@@](O)([C@H](O)C[C@]3(O)[C@H]4CC[C@H]5[C@]6(O)O[C@]4(C[C@]13O)[C@@]5(C)CC[C@@H]6O)[C@@]2(C)O`, the Potency was > 46 µM (inactive).
With `O=C(O)C[C@H]1OCC=C2CN3CC[C@@]45C6=CC(=O)C(=O)C([N+](=O)[O-])=C6N[C@H]4[C@H]1[C@H]2C[C@@H]35`, the Potency is > 46 µM (inactive).
For the molecule `CC(C)N[C@@H](C)Cc1ccc(I)cc1`, the Potency was > 46 µM (inactive).
The same measure for `CCN(CC)c1ncnc2c1ncn2[C@@H]1O[C@@H](COP(=O)(O)OP(=O)(O)C(Br)(Br)P(=O)(O)O)[C@H](O)[C@@H]1O`: > 46 µM (inactive); for `COc1ccc2c3c1O[C@@H]1C(=O)CC[C@@]4(O)[C@@H](C2)N(CC2CC2)CC[C@]314`: > 46 µM (inactive).
The same measure for `CC(C)[C@@]1(NC(=O)[C@@H]2C=C3c4cccc5[nH]cc(c45)C[C@@H]3N(C)C2)O[C@]2(O)[C@H]3CCCN3C(=O)[C@H](Cc3ccccc3)N2C1=O`: > 46 µM (inactive); for `C[C@@H](O)CN(CCN(C[C@@H](C)O)C[C@@H](C)O)C[C@@H](C)O.O=[N+]([O-])O.[Cu]`: > 46 µM (inactive); for `N[C@H](Cn1oc(=O)[nH]c1=O)C(=O)O`: > 46 µM (inactive).
The value for `Cc1ccc(S(=O)ON2CCC(C(=O)O)(c3ccccc3)CC2)cc1` (stereo not given) was > 46 µM (inactive); that for `c1ccc(CCN2CCCCCC2)nc1` was > 46 µM (inactive).
For the molecule `NCCc1ccc(S(=O)(=O)O)cc1[N+](=O)[O-]`, the Potency is > 46 µM (inactive).
As to `CN(CCC(=O)O)C1=Nc2ccc(Cl)cc2C(c2ccccc2)=[N+]([O-])C1`, the Potency is > 46 µM (inactive).
As for `Oc1c(Cl)c(Cl)c(Cl)c(Cl)c1Cl` (tested in a mixture with another compound), the Potency was > 46 µM (inactive).
For the molecule `Nc1ccc(S(=O)(=O)c2ccc(NCN3C(=O)NC(=O)C(=O)C3=O)cc2)cc1`, the Potency is > 46 µM (inactive).
For `O=C(O)[C@H](Cc1cnc[nH]1)N1C(=O)c2ccccc2C1=O`, the Potency was > 46 µM (inactive).
Regarding `C[N+]1(C)CCc2cc3c(cc2[C@@H]1[C@@H]1OC(=O)c2c1ccc1c2OCO1)OCO3`, the Potency is > 46 µM (inactive).
Regarding `NC(=O)c1ccc(C(=O)Nc2ccc([As](=O)(O)O)cc2)cc1`, the Potency is > 46 µM (inactive).
The same measure for `Cc1ccc(S(=O)(=O)O[C@H]2CN3CCC2CC3)cc1`: > 46 µM (inactive); for `CN1C[C@H](C(=O)N[C@@]2(C)O[C@@]3(O)[C@H]4CCCN4C(=O)[C@@H](Cc4ccccc4)N3C2=O)C=C2c3cccc4[nH]cc(c34)C[C@@H]21`: > 46 µM (inactive); for `N[C@H](Cc1c[nH]c2ccccc12)P(=O)(O)O`: > 46 µM (inactive).
With `Oc1ccc([C@H](O)[C@@H]2CCCCN2)cc1O`, the Potency is > 46 µM (inactive).
With `O=C(CCN1CC2CCC(CC2)C1)c1cccs1`, the Potency is > 46 µM (inactive).

Source of the values: PubChem BioAssay (NCATS).
